TSG101-PTAP inh: blocks PTAP/TSG101 interaction to inhibit HIV-1 budding | Fluorescence polarization, FITC-PTAP peptide / Tsg101 binding | Potency, µM (doses to about 115 µM), for the others: at the top dose activity change, negative = inhibition, usual class: inhibitors | 340,000 tested, under 10 active | AID 493005; active = well fitted inhibition curve with a large enough effect in the main read-out, with a control signal flat, not every such curve was filed as active; inconclusive = small, poorly fitted or top-dose-only effect, or effect the other way, or a change in a side signal; inactive = no such curve, though single readings can be large or run the other way; also: potency is read from the fitted curve at half-maximal effect; % of control where 0% means no effect
Target sequence (Q99816 whole entry, looked up): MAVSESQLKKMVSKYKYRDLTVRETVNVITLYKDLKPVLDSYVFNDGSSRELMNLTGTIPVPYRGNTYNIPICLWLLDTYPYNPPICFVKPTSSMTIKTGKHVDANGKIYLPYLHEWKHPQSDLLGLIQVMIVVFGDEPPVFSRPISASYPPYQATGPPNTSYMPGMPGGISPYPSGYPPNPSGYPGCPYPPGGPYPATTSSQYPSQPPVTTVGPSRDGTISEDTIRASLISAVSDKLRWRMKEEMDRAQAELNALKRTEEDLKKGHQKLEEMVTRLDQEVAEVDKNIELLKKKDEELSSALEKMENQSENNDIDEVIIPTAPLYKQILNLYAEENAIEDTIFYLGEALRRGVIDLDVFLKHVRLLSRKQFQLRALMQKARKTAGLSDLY
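Fluorescence polarization binding of Tsg101 binding domain (10 uM final) to FITC-labeled PTAP peptide (50 nM final) in HEPES pH 7.5 buffer with NaCl, Tween 20, EDTA, TCEP. Compounds added before peptide; binding 20 min at RT.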
Vif-A3G inh: Vif-A3G binding inhibition; Q9HC16; HeLa A3G-eYFP + Vif (tagged APOBEC3G with the HIV-1 protein that degrades it), YFP fluorescence, overnight; Potency, µM (titrated, usually from 46.1 µM), inactives show at the highest dose activity, negative = active, hits mostly inhibitors; hit rate 0.076% among 410,000; AID 602310; also: potency is read from the fitted curve at half-maximal effect; % is scaled to controls: 0 for no effect and ±100 for the full control effect; nearly all actives have a fitted effect of over 60% in size
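Read-out is eYFP fluorescence (Ex 488/Em 500-530) from Vif-expressing HeLa A3G-eYFP cells; more signal means A3G escaped Vif-mediated degradation. Cells plated overnight, compound pinned in, incubated overnight at 37 deg C.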
Vif-A3F inh: blocks the Vif interaction with APOBEC3F; HeLa A3F-eYFP + Vif (tagged APOBEC3F with the HIV-1 protein that degrades it), YFP fluorescence increase; Potency, µM (titrated, usually from 46.1 µM), without a hit: at the top dose activity, negative = active; hit rate 0.2% among 390,000; also: potency is read from the fitted curve at half-maximal effect; % of control where 0% means no effect; nearly all actives have a fitted effect of over 65% in size
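Fluorescence increase (Ex 488/Em 500-530) after overnight compound treatment at 37 deg C flags inhibition of Vif-driven A3F-eYFP loss in stable HeLa A3F-eYFP/Vif cells seeded overnight beforehand.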
pAkt inh: Akt phosphorylation inhibition; AID 651550; Neuro2A IGF-stimulated pAkt S473 HTRF, 20 min; stronger effect = lower value; hit rate 0.32% among 360,000; activity change, % for hits at 50 µM; in the data active = activity change below about -80%; inconclusive = mostly about -51% to -80%; also: % is scaled to controls: 0 for no effect and ±100 for the full control effect
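Neuro2A cells (4,500/well, DMEM with 0.5% FBS) were treated with compound at a single 50 µM final concentration, stimulated with 6 nM IGF for 20 min at 37 °C, and lysed. Phospho-Akt Ser473 was read by HTRF as 665/615 ratio ×10^4.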
12-LOX inh: inhibitors of human 12S-lipoxygenase ALOX12 | P18054 | hit rate 1.1% among 580,000 | purified 12hLO, xylenol orange hydroperoxide absorbance | Potency, µM (series often up to 108 µM), for inactives: at the top dose activity change, negative = inhibition, most hits filed as inhibitors; also: potency is read from the fitted curve at half-maximal effect; % is scaled to controls: 0 for no effect and ±100 for the full control effect
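Purified human 12hLO (150 nM final) in 25 mM Hepes, 0.01% Triton X-100, pH 7.0 was preincubated 15 min at room temperature with compound. Then 40 uM arachidonic acid was added, 30 min. Hydroperoxide was read by Fe-XO absorbance ratio 573/405 nm.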
S-ASM inh: blocks human secretory acid sphingomyelinase; P17405; placental ASM, HMU-PC fluorogenic substrate, 60 min; hit rate 0.006% among 340,000; AID 504937; Potency, µM (doses to about 57.5 µM), without a hit: at the top dose activity change, negative = inhibition, usual class: inhibitors; also: potency is read from the fitted curve at half-maximal effect
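Steps: dispense placental human ASM, pin compound, wait 10 min at room temperature, add HMU-PC0 substrate at 9 uM final, incubate 60 min at 37 °C, add stop solution raising pH to 10, read fluorescence.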
The depositor's hits bear a star; i = inactive; ? = inconclusive; / = not tested or not shown. A selection: hits, their analogues and other compounds. The true share with any hit is near 1.4%. Unless noted, calls follow the shape of the dose curve; as a rule, active = well fitted curve in the direction sought with a large enough effect; inconclusive = small, poorly fitted or top-dose-only effect, or another doubt; inactive = no such curve, though single readings can be large; an effect the other way counts as inactive or inconclusive.

SMILES	TSG101-PTAP inh	Vif-A3G inh	Vif-A3F inh	pAkt inh	12-LOX inh	S-ASM inh
Oc1ccc(/C=N/N(c2ccccc2)c2ccccc2)c(O)c1O	/	/	/	/	11µM*	/
CCCCn1c(N)c(N(Cc2ccccc2OC)C(=O)c2ccc([N+](=O)[O-])s2)c(=O)[nH]c1=O	0%	?	13µM*	i	?	4%
O=C(CSc1nnc(C2CC2)n1-c1ccccc1)NCCc1ccccc1	-1%	-4%	-1%	-102%*	0%	1%
CCN(CC)CCCNc1oc(/C=C/c2ccccc2)nc1C#N	-3%	-2%	6%	i	48%	i
Cc1nn(-c2ccccc2)c2nc(N)c(C#N)c(-c3ccc(O)c(O)c3)c12	0%	-7%	1%	i	32µM*	-2%
COC(=O)c1ccc(Cc2ccc(C(=O)OC)o2)o1	-6%	-1%	-10%	i	4%	5%
CC(C)c1ccc(/C=C/C(=O)Nc2ccc(Cl)cc2C(F)(F)F)cc1	/	/	/	/	-7%	/
Cc1ccccc1CN1C(=O)C(C)S/C1=N/N=C/c1ccco1 (stereo not drawn)	2%	-11%	2%	i	?	-1%
Cc1ccc(NC(=S)NCc2ccccc2)c(C)c1	-2%	3%	2%	i	0%	2%
CCOC(=O)N1CCN(c2cc(NCCC(=O)O)c3c4c(onc24)-c2ccccc2C3=O)CC1	?	?	7.1µM*	i	/	-17%
CCOc1cc(/C=C2/C(=N)N3N=C(C)SC3=NC2=O)ccc1OS(=O)(=O)c1ccc(C)cc1	-3%	8%	0%	i	3%	-3%
CCc1cccc(OCC(=O)N(C)CC(=O)Nc2cccc(F)c2)c1	-2%	1%	-15%	i	-1%	7%
S=c1[nH]nc(COc2ccc(Cl)cc2)n1Cc1ccccc1	-4%	-3%	5%	i	-5%	3%
CS(=O)(=O)N(CC(=O)Nc1ccc2c(c1)OCO2)Cc1ccccc1	-1%	0%	0%	i	19%	3%
Cc1cc2c(cc1C)NC(CC(=O)NCc1ccccc1)C(=O)N2 (stereo not drawn)	23%	3%	28µM*	i	-23%	145%
COc1ccc(C2CC(=O)N3CN(Cc4ccccc4)CSC3=C2C#N)c(OC)c1 (stereo not drawn)	/	/	/	/	5.6µM*	/
Cc1ccc(C(=O)/C=C/c2ccc(-c3ccc(C)cc3)o2)cc1	3%	?	?	i	?	7%
COC(=O)c1sc2ccccc2c1N	-2%	-8%	-9%	i	35µM*	i
Cc1cccc(CSc2nnc(CCNC(=O)OC(C)(C)C)o2)c1	0%	3%	4%	i	7.9µM*	2%
CC(=O)c1cnn(-c2cc(NC3CCCCC3)nc(C)n2)c1C	/	/	/	/	34%	/
Cc1nnc(SCc2ccc(Cl)cc2)nc1/C=C/N(C)C	-7%	-4%	-5%	i	40µM*	27%
CC12CC3CC(C)(C1)CC(C(=O)NC(=S)N1CCOCC1)(C3)C2	-4%	10µM*	2%	i	-8%	0%
COc1ccc(-c2cc(NC(=O)c3cccc(S(=O)(=O)NCC4CCCO4)c3)ccc2OC)cc1 (stereo not drawn)	/	/	/	/	-15%	/
O=C(O)c1ccc(N/N=C/c2cccc(C(F)(F)F)c2)cc1	-3%	-10%	-5%	i	-4%	4%
NC(=O)c1ccc(Cc2ncc(C(F)(F)F)cc2Cl)s1	-2%	2%	-9%	-106%*	?	1%
CN1CCc2c(sc3nc(SCC(=O)N4CCOCC4)nc(N)c23)C1	-1%	1%	-10%	-104%*	65%	61%
Cc1ccc(Cl)c2c(N=Nc3ccccc3)c(O)[nH]c12	?	-13%	8.9µM*	i	-7%	-16%
COc1cccc(C(=O)/C(C#N)=C\c2ccccc2C(F)(F)F)c1	/	/	/	/	40µM*	/
